Records with an inconclusive call do not appear. The source made the active and inactive calls. Calls follow the shape of the dose curve; as a rule, active = well fitted curve in the direction sought with a large enough effect; inconclusive = small, poorly fitted or top-dose-only effect, or another doubt; inactive = no such curve, though single readings can be large; an effect the other way counts as inactive or inconclusive.
How the values were obtained:
[1] = tested on: CRL-7250; assay: Cytotoxic Profiling of Annotated Libraries Using Quantitative High-Throughput Screening (AID 1296008); details: Five cell lines viability, CellTiter-Glo ATP luminescence, 48-72 h; max response: stronger effect = lower value; also: nearly all actives have a fitted effect of over 60% in size; also: potency is read from the fitted curve at half-maximal effect; as to max response: % is scaled to controls: 0 for no effect and ±100 for the full control effect
Summary of the method: (§1)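 Cells exposed to compounds for 48 or 72 hr at 37 degrees Celsius. Viability read as ATP-coupled luminescence with CellTiter-Glo after 10 min at room temperature.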

[2] = tested on: HEK293; assay: as above; details: Five cell lines viability, CellTiter-Glo ATP luminescence, 48-72 h; max response: stronger effect = lower value
Summary of the method: as §1

[3] = tested on: KB-3-1; assay: as above; details: Five cell lines viability, CellTiter-Glo ATP luminescence, 48-72 h; max response: stronger effect = lower value
Summary of the method: as §1

[4] = tested on: NIH3T3; assay: as above; details: Five cell lines viability, CellTiter-Glo ATP luminescence, 48-72 h; max response: stronger effect = lower value
Summary of the method: as §1

[5] = tested on: HEK293T; assay: qHTS assay to identify novel small-molecules to repurpose for Merkel cell carcinoma treatment (AID 1296009); details: MCC and control cell lines, CellTiter-Glo viability, 72 h; at 44.8 µM (top of the series) unless noted; also: nearly all actives have a fitted effect of over 60% in size; also: potency is read from the fitted curve at half-maximal effect; as to activity change, negative = cytotoxicity: % is scaled to controls: 0 for no effect and ±100 for the full control effect
Summary of the method: (§2)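 Cells were treated for 72 hr at 37 degree celsius with compounds in 8- or 11-point dose response. Viability was read by CellTiter-Glo luminescence, normalized to no-cell (cytotoxicity) and DMSO controls.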

[6] = tested on: MCC-13; assay: as above; details: MCC and control cell lines, CellTiter-Glo viability, 72 h; series mostly up to 46 µM
Summary of the method: as §2

[7] = tested on: MCC-26; assay: as above; details: MCC and control cell lines, CellTiter-Glo viability, 72 h; series mostly up to 46 µM
Summary of the method: as §2

[8] = tested on: MKL-1; assay: as above; details: MCC and control cell lines, CellTiter-Glo viability, 72 h; series mostly up to 46 µM
Summary of the method: as §2

[9] = tested on: MKL-2; assay: as above; details: MCC and control cell lines, CellTiter-Glo viability, 72 h; series mostly up to 46 µM
Summary of the method: as §2

[10] = tested on: UISO; assay: as above; details: MCC and control cell lines, CellTiter-Glo viability, 72 h; series mostly up to 46 µM
Summary of the method: as §2

[11] = tested on: WaGa; assay: as above; details: MCC and control cell lines, CellTiter-Glo viability, 72 h; series mostly up to 46 µM
Summary of the method: as §2

[12] = tested on: C33A; assay: Primary qHTS to identify gynecologic anti-cancer compounds using libraries of approved drugs and bioactive compounds (AID 1345084); details: Gynecologic cancer cell panel viability, ATPlite luminescence, 48 h; series mostly up to 57.5 µM; also: % is scaled to controls: 0 for no effect and ±100 for the full control effect; nearly all actives have a fitted effect of over 55% in size
Summary of the method: (§3)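 Five-concentration response, 48 h; readout is ATP-driven luciferase luminescence.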

[13] = tested on: CAOV3; assay: as above; details: Gynecologic cancer cell panel viability, ATPlite luminescence, 48 h; series mostly up to 57.5 µM
Summary of the method: as §3

[14] = tested on: CASKI; assay: as above; details: Gynecologic cancer cell panel viability, ATPlite luminescence, 48 h; series mostly up to 57.5 µM
Summary of the method: as §3

[15] = tested on: Es-2; assay: as above; details: Gynecologic cancer cell panel viability, ATPlite luminescence, 48 h; series mostly up to 57.5 µM
Summary of the method: as §3

[16] = tested on: HeLa; assay: as above; details: Gynecologic cancer cell panel viability, ATPlite luminescence, 48 h; series mostly up to 57.5 µM
Summary of the method: as §3

[17] = tested on: W2; assay: qHTS profiling for inhibitors of Plasmodium falciparum proliferation (AID 504749); also: nearly all actives have a fitted effect of over 60% in size; also: potency is read from the fitted curve at half-maximal effect; details: P. falciparum in erythrocytes, SYBR Green DNA, 72 h; series mostly up to 28.7 µM
Summary of the method: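 P. falciparum-infected erythrocytes (0.3% parasitemia, 2.5% hematocrit) incubated with compound 72 h at 37 C, 5% CO2. Parasite DNA detected by SYBR Green after lysis, overnight at room temperature; normalised to 0.29 uM artemisinin and DMSO.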

[18] = tested on: HaCat; assay: Cytotoxic Profiling of Annotated Libraries Using Quantitative High-Throughput Screening (AID 1296008); details: Five cell lines viability, CellTiter-Glo ATP luminescence, 48-72 h; max response: stronger effect = lower value; also: nearly all actives have a fitted effect of over 60% in size; also: potency is read from the fitted curve at half-maximal effect; as to max response: % is scaled to controls: 0 for no effect and ±100 for the full control effect
Summary of the method: as §1

CCN[C@@H]1C[C@H](N)[C@@H](OC2OC(CN)=CCC2N)[C@H](O)[C@H]1O[C@H]1OC[C@](C)(O)[C@H](NC)[C@H]1O (some centres not stated)
inactive: max response [1] 0.244% | outcome [2] | max response [3] 17.1% | max response [4] -0.0944% | outcome [5] inactive [at 0.588 µM] | activity change, negative = cytotoxicity [6] 16.3% [at 0.597 µM] | activity change, negative = cytotoxicity [7] 2.75% [at 0.597 µM] | activity change, negative = cytotoxicity [8] 9.5% [at 0.597 µM] | activity change, negative = cytotoxicity [9] 2.5% [at 0.597 µM] | activity change, negative = cytotoxicity [10] 19.1% [at 0.597 µM] | activity change, negative = cytotoxicity [11] 13.3% [at 0.597 µM] | activity change, negative = cytotoxicity [12] 4.69% [at 0.462 µM] | activity change, negative = cytotoxicity [13] 0% [at 0.462 µM] | activity change, negative = cytotoxicity [14] -0.808% [at 0.462 µM] | activity change, negative = cytotoxicity [15] 9.29% [at 0.462 µM] | activity change, negative = cytotoxicity [16] 15.4% [at 0.462 µM]

CCCCCN=C(N)N/N=C/c1c[nH]c2ccc(OC)cc12
inactive: max response [3] 1.55% | Potency [8] | Potency [9] | Potency [11]
active: Potency [17] 1.51 µM | Potency [1] 18.8 µM | Potency [2] 8.41 µM | Potency [7] 23.7 µM | Potency [10] 11.9 µM

OC[C@H]1O[C@@H](Oc2ccc(O)cc2)[C@H](O)[C@@H](O)[C@@H]1O
inactive: max response [1] -17% | max response [2] -74.1% | max response [3] 3.33% | max response [4] -45.3% | Potency [6] | Potency [7] | Potency [8] | Potency [9] | Potency [10] | Potency [12] | Potency [13] | Potency [14] | Potency [15] | Potency [16]

Nc1ccc(S(=O)(=O)NCc2ccccc2)cc1
inactive: Potency [17] | max response [1] -13.3% | max response [2] 3.66% | max response [4] -0.659% | Potency [6] | Potency [7] | Potency [8] | Potency [9] | Potency [10] | Potency [11] | Potency [12] | Potency [13] | Potency [14] | Potency [15] | Potency [16]

COP(=O)(OC)OC(c1ccc(Cl)cc1)P(=O)(OC)OC (configuration not stated)
inactive: Potency [17] | max response [1] -8.32% | max response [2] -64.4% | max response [18] -2.94% | max response [4] -38.8% | Potency [6] | Potency [8] | Potency [9] | Potency [10] | Potency [11] | Potency [12] | Potency [13] | Potency [14] | Potency [15] | Potency [16]

NC(=O)c1ccccc1O
inactive: Potency [17] | max response [1] 2.66% | outcome [2] | max response [3] 10.4% | max response [4] -3.05% | outcome [5] | Potency [6] | Potency [7] | Potency [8] | Potency [9] | Potency [10] | Potency [11] | Potency [12] | Potency [13] | Potency [14] | Potency [15] | Potency [16]

CC(C)(C)NC[C@H](O)COc1nsnc1N1CCOCC1
inactive: max response [1] -0.569% | max response [2] 1.26% | max response [3] 0.822% | max response [4] -2.25% | Potency [6] | Potency [7] | Potency [8] | Potency [9] | Potency [10] | Potency [11] | Potency [12] | Potency [13] | Potency [14] | Potency [15] | Potency [16]
active: Potency [17] 1.51 µM

COc1ccc2c(c1)c1c3n2CCN(C)C3=NCC1
inactive: Potency [17] | outcome [1] | max response [2] 3.32% | max response [3] 0.417% | max response [4] 0.478% | Potency [6] | Potency [7] | Potency [8] | Potency [9] | Potency [10] | Potency [11] | Potency [12] | Potency [14] | Potency [15] | Potency [16]

N=C(N)N1CCc2ccccc2C1
inactive: Potency [17] | max response [1] -4.65% | max response [2] -8.82% | max response [3] 4.15% | max response [4] -1.16% | activity change, negative = cytotoxicity [6] 22.3% [at 4.84 µM] | activity change, negative = cytotoxicity [8] -2.59% [at 4.84 µM] | activity change, negative = cytotoxicity [9] -8.08% [at 4.84 µM] | activity change, negative = cytotoxicity [10] -8.38% [at 4.84 µM] | activity change, negative = cytotoxicity [11] -9.27% [at 4.84 µM] | activity change, negative = cytotoxicity [12] -2.35% [at 6.55 µM] | activity change, negative = cytotoxicity [13] 8.37% [at 6.55 µM] | activity change, negative = cytotoxicity [14] -9.81% [at 6.55 µM] | activity change, negative = cytotoxicity [15] -6.19% [at 6.55 µM] | activity change, negative = cytotoxicity [16] -13.2% [at 6.55 µM]

Source: PubChem BioAssay (NCATS)
